Where “and” joins values, the source holds several entries; their conditions need not be identical. Equal entries are not always repeated. The campaign covered roughly 16,000 compounds. About 2,600 (16%) were called active. About 20% were inconclusive and are not listed. Calls come from the whole dose curve; as a rule, active = well fitted curve in the direction sought with a large enough effect; inconclusive = small, poorly fitted or top-dose-only effect, or effect the other way; inactive = no such curve, though single readings can be large or run the other way. Many of the other results were omitted from the sample, so actives are more common in it than they were. Where a structure was tested more than once in an assay, its records may differ in their call.

By AC50 is commonly meant the concentration at which the activity in the assay is half-maximal.
% is set by controls: 0 for no effect and ±100 for the full control effect.

Chain of Cytochrome P450 2D6 (Homo sapiens) (P10635 whole entry, looked up): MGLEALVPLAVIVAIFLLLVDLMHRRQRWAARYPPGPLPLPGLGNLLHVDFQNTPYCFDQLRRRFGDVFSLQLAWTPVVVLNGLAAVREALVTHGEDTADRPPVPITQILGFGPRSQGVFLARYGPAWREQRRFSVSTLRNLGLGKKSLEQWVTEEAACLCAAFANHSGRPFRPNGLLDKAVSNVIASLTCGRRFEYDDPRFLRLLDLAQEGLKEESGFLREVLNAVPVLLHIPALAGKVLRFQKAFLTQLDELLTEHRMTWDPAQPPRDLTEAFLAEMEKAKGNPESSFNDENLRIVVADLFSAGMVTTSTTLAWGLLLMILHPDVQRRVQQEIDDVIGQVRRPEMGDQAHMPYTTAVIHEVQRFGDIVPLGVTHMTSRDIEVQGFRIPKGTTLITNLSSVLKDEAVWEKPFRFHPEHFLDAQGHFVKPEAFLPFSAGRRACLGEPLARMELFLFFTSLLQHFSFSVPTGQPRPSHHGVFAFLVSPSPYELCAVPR

This experiment has as its target Cytochrome P450 2D6 (Homo sapiens) (UniProt P10635). Put plainly: Cytochrome panel assay with activity outcomes. The settings on record: recombinant CYP, pro-luciferin dealkylation, luminescence, p450-cyp2d6; series mostly up to 57.1 µM.
For `CC(=O)O/C(=C1/C[C@H]2[C@@H]3CC=C4C[C@@H](OC(C)=O)CC[C@]4(C)[C@@H]3CC[C@]2(C)C1=O)C(F)(F)F`, the activity, negative = inhibition is -5.95% [at 11.4 µM] (inactive). On to `C[C@@]12CCC(=O)C=C1C=C[C@H]1[C@H]3CC[C@](O)(CCC(=O)O)[C@]3(C)CC[C@@H]12`, for which the AC50 result is “inactive”. On to `CN1C(=O)C(=Cc2ccc(N3CCCCC3)o2)C(=O)N(C)C1=S`, for which the AC50 result is “inactive”. For `Cc1cc(C)nc(NC2=NCCS2)n1`, the AC50 entry is “inactive”.

In the case of `NC(=O)CN1CCCC1=O`, the AC50 result is “inactive”.

On to `COc1ccc(OCC(=O)Nc2ccc(Cl)cc2C(=O)c2ccccc2)cc1`, for which the AC50 entry was “inactive”. Same read-out and setting: under `CC(C)CN1CC2(CCN(C(=O)c3ccncc3)CC2)C1` stands 3.98 µM (active); under `CC(=O)OCC1=C(C(=O)O)N2C(=O)[C@@H](N)[C@@H]2SC1`, “inactive”; under `C[C@@]12CC[C@@H]3c4ccc(O)cc4C[C@H](CCCCCCCCCS(=O)CCCC(F)(F)C(F)(F)F)[C@H]3[C@@H]1CC[C@@H]2O` (stereo not given in full), “inactive”. Regarding `C[N+]1(C)[C@@H]2CC[C@H]1CC(OC(=O)[C@@H](CO)c1ccccc1)C2` (stereo not given in full), the AC50 entry was “inactive”. Take `C[N+]1([O-])[C@H]2CC[C@H]1CC(OC(=O)[C@@H](CO)c1ccccc1)C2` (stereo not given in full): the activity, negative = inhibition is 17.4% [at 11.4 µM] (inactive). On to `O=C(O)C(=O)Cc1ccc2c(c1)OCO2`, for which the activity, negative = inhibition was -12.2% [at 11.4 µM] (inactive).

As to `CC1=C(C)[N+](=O)C2(O)CCCCC2(C)N1[O-]` (stereo not given), the AC50 entry was “inactive”. In the case of `NN=C(N)N`, the AC50 entry is “inactive”.

As for `CS(=O)(=O)O[C@H]1CN2CCC1CC2`, the activity, negative = inhibition was 2.87% [at 11.4 µM] (inactive). In the case of `CN1C[C@@H](CS(=O)(=O)N(C)C)C[C@H]2c3cccc4c3c(cn4C)C[C@@H]21`, the AC50 is 3.98 µM (active). On to `O=[N+]([O-])O[C@H]1CO[C@H]2[C@H]1OC[C@@H]2O[N+](=O)[O-]`, for which the AC50 result was “inactive”.

Consider `CCOC(=O)c1[nH]c(C)c(C(=O)N2CCC3(CC2)OCCO3)c1C`, for which the AC50 entry was “inactive”. Same read-out and setting: under `CC(O)(CS(=O)(=O)c1ccccc1)C(=O)Nc1cccc(C(F)(F)F)c1` (stereo not given) stands “inactive”. Still for that read-out and setting: under `O=C(Oc1ccccc1)N1CCC[C@@]2(CCN(C(c3ccccc3)c3ccccc3)C2)C1` stands 5.01 µM (active). On the same count and under the same terms, under `CCC[C@@](C)(COC(N)=O)COC(=O)NC(C)C` stands “inactive”; under `CCCN1CCC[C@@H]2Cc3[nH]ncc3C[C@H]21`, “inactive”.

As to `C=CCN1C[C@H](C)N([C@@H](c2ccccc2)c2ccc(C(=O)N(CC)CC)cc2)C[C@H]1C`, the AC50 result is “inactive”. As for `C[C@@]12CC[C@H]3[C@@H](CCC4=CC(=O)CC[C@]43C)[C@H]1CC[C@H]2C(=O)CO`, the AC50 result is “inactive”. As for `CC[C@@H](C)[C@H]1O[C@]2(CC[C@@H]1C)C[C@@H]1C[C@H](C/C=C(/C)[C@H](O[C@@H]3C[C@H](OC)[C@H](O[C@@H]4C[C@H](OC)[C@@H](O)[C@H](C)O4)[C@H](C)O3)[C@@H](C)/C=C\C=C3CO[C@@H]4[C@H](O)C(C)=C[C@@H](C(=O)O1)[C@]34O)O2` (tested in a mixture with another compound), the AC50 entry was “inactive”. The same measure, in the same setting: under `CCN1C[C@]2(C)CC[C@H](O)[C@@]34[C@@H]5CC6[C@@H](OC)C[C@@](O)([C@@H]5[C@@H]6O)[C@H](C[C@@H]23)[C@H]14` stands “inactive”; under `CN(C)C(=O)Oc1ccc[n+](C)c1`, “inactive”; under `C[C@](N)(CCP(=O)(O)O)C(=O)O`, “inactive”. Still for that read-out and setting: under `C[N+]1([O-])[C@@H]2CC[C@H]1CC(OC(=O)[C@@H](CO)c1ccccc1)C2` (stereo not given in full) stands “inactive”. The same measure, in the same setting: under `CCCN1CCC[C@H](c2cccc(C#N)c2)C1` stands 31.6 µM (active); under `COc1ccc(C(=O)OC2C[C@H]3CC[C@@H](C2)N3C)cc1OC` (stereo not given in full), 1 µM (active).

For `c1ccc2c(N3CCNCC3)cccc2c1`, the AC50 is 15.8 µM (active). With `c1ccc(CCCCN2CCC(c3ccccc3)CC2)cc1`, the AC50 was 0.0398 µM (active). As for `CCCCCCN=Cc1c(O)n(C)c(=O)n(C)c1=O`, the AC50 result is “inactive”. On the same count and under the same terms, the entry for `NC[C@@H](CC(=O)O)c1ccc(Cl)cc1` is “inactive”.

For `CCC(=O)O[C@@](Cc1ccccc1)(c1ccccc1)[C@@H](C)CN(C)C`, the AC50 was 7.94 µM (active). In the case of `CC(C)C(=O)Nc1ccc([N+](=O)[O-])c(C(F)(F)F)c1`, the activity, negative = inhibition is -17.2% [at 25.6 µM] (inactive).

Consider `c1csc(CN2CCCC3(CCNCC3)C2)n1`, for which the AC50 result was “inactive”. Still for that read-out and setting: the entry for `C[C@]12CC[C@@H]3C(=CCc4cc(O)ccc43)[C@@H]1CCC2=O` is “inactive”. For the compound `COc1ccc2c(c1O)-c1c(OC)c(OC)cc3c1[C@H](C2)N(C)CC3`, the activity, negative = inhibition was -10.8% [at 25.6 µM] (inactive). Consider `C(=C/c1ccccc1)/CN1CCN(CCOC(c2ccccc2)c2ccccc2)CC1`, for which the AC50 was 5.01 µM (active). With `CC(C)[C@@]1(NC(=O)[C@@H]2C[C@H]3c4cccc5[nH]cc(c45)C[C@@H]3N(C)C2)O[C@]2(O)[C@H]3CCCN3C(=O)CN2C1=O`, the AC50 entry was “inactive”. On to `C[C@]12N[C@@H](Cc3ccccc31)c1ccccc12`, for which the AC50 entry was “inactive and 79.4 nM (active) and 5.01 µM (active)”. Still for that read-out and setting: under `CCOC(=O)c1c(NC(=O)C(c2ccccc2)c2ccccc2)sc2c1C1CCN2CC1` stands “inactive”; under `C[C@H](N)[C@@H](O)c1ccccc1`, “inactive”.

Consider `c1cc(CN2CCCCC2)cc(OCCCNc2nc3ccccc3s2)c1`, for which the AC50 result is “inactive”. On the same count and under the same terms, the figure for `Fc1ccc(CCNCc2cccc(Cl)c2)cc1` is 0.794 µM (active); for `O=C(CCCN1CCC2(CC1)C(=O)NCN2c1ccccc1)c1ccc(F)cc1` it is 2.51 µM (active) and 1 µM (active) and 1.58 µM (active). The same measure, in the same setting: the figure for `C[n+]1c(/C=C\c2ccc(O)c3ncccc23)[se]c2ccccc21` is 1 µM (active). On the same count and under the same terms, under `CCN(CC)CC#CCOC(=O)[C@@](O)(c1ccccc1)C1CCCCC1` stands 10 µM (active).
